Results as given in PubChem BioAssay (Tox21).
Values joined by “and” are separate entries in the source; they are usually repeats but may differ in a detail not shown here. Identical values can stand only once. Results filed as inconclusive are left out. Some structures have more than one record in an assay (separate samples or runs), and their calls can disagree. Active and inactive are the calls of the source. Unless noted, calls come from the whole dose curve; as a rule, active = well fitted curve in the direction sought with a large enough effect in the repeat runs; inconclusive = weak or mixed curves; inactive = no such curve, though single readings can be large; an effect the other way counts as inactive or inconclusive.

How the values were obtained:
[1] = qHTS assay to identify aromatase inhibitors - cell viability counter screen (AID 743084);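 note: cells stimulated with testosterone during compound exposure; nearly all actives have a fitted effect of over 55% in size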; note: potency is the fitted concentration of half-maximal effect
[2] = target: Aryl hydrocarbon receptor (Homo sapiens) (UniProt P35869); assay: qHTS assay to identify small molecule that activate the aryl hydrocarbon receptor (AhR) signaling pathway (AID 743085); note: nearly all actives have a fitted effect of over 15% in size; note: potency is the fitted concentration of half-maximal effect;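 for activation: HG2L7.5c1 human HepG2 liver cells with stably integrated DRE-driven firefly reporter; series mostly up to about 70 µM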
Chain of Aryl hydrocarbon receptor (Homo sapiens) (P35869 whole entry, looked up): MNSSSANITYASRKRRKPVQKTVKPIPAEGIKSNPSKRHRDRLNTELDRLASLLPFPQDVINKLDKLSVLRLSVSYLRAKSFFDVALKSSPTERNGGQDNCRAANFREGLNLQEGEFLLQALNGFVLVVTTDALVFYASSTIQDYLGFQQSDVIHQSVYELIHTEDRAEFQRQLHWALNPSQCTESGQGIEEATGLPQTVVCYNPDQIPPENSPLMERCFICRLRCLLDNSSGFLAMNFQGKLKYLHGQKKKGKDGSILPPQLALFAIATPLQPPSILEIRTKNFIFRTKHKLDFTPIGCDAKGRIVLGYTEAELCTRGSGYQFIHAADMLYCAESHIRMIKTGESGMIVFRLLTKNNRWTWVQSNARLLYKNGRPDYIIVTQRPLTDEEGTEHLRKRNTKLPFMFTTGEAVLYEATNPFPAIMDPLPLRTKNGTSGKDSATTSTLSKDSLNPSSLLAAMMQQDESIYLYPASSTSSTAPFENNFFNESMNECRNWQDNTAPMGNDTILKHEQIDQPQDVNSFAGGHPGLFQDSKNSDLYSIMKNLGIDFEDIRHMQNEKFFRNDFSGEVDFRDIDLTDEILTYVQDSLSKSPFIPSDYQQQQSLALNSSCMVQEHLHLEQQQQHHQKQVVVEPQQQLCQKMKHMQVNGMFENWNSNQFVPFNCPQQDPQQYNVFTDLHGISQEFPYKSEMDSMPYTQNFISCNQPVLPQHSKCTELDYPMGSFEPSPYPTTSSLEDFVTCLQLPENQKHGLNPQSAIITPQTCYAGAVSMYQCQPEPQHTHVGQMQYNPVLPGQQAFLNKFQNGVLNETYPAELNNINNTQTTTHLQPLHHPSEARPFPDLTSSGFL
In short: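 Luminescence read-out: ONE-Glo reagent, 30 min at room temperature, in HG2L7.5c1 HepG2 reporter cells treated 24 h at 37C. Viability was measured beforehand by CellTiter-Fluor fluorescence after 30 min at 37C.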

[3] = qHTS assay to identify small molecule that activate the aryl hydrocarbon receptor (AhR) signaling pathway - cell viability counter screen (AID 743086); note: nearly all actives have a fitted effect of over 45% in size; note: potency is the fitted concentration of half-maximal effect
In short: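 HepG2-AhR-luc (HG2L7.5c1) cells, 4000/well, treated 24 h at 37 C with compound; viability measured as CellTiter-Fluor fluorescence after 30 min in the same wells as the luciferase read.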

[4] = qHTS assay to identify small molecule phospholipidosis (PLD) inducers (AID 1259344; active = well fitted curve in the direction sought with a large enough effect; an effect the other way counts as inactive or inconclusive)
In short: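 HepG2 cells, 900/well, treated with compound plus LipidTOX Red for 24 h at 37 C; amiodarone positive and DMSO negative controls. Fixed with paraformaldehyde/Hoechst, then high-content imaging scored LipidTOX pit count and integrated intensity per well and per cell.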

[5] = target: Nuclear receptor subfamily 1 group I member 2 (Rattus norvegicus) (UniProt Q9R1A7); assay: Rat pregnane X receptor (rPXR) activation by small molecules, qHTS assay (AID 1346983); details: rPXR luciferase reporter cells, One-Glo luminescence, 24 h; max activation: stronger effect = higher value; note: nearly all actives have a fitted effect of over 20% in size; note: potency is the fitted concentration of half-maximal effect
Chain of Nuclear receptor subfamily 1 group I member 2 (Rattus norvegicus) (Q9R1A7 whole entry, looked up): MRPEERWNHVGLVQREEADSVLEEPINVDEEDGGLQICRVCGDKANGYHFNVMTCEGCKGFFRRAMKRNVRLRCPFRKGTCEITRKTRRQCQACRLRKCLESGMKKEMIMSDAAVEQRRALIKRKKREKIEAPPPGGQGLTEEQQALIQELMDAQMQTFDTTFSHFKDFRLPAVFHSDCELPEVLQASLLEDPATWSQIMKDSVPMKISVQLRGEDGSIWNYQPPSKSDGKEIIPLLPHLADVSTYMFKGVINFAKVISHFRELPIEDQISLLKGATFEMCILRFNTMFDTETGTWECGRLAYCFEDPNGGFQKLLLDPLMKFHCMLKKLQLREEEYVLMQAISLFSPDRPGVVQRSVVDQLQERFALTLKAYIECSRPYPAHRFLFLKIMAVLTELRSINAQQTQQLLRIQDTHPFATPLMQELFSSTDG
In short: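 Cell-based rPXR activation assay: rPXR cells, 2,000 per well, rested 5hr at 37 C, then exposed to compounds in DMSO for 24 hr at 37 C. Luciferase activity read by One-Glo luminescence after 30 min at room temperature.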

[6] = target: Nuclear receptor subfamily 1 group I member 2 (Homo sapiens) (UniProt O75469); assay: Human pregnane X receptor (PXR) activation by small molecules, qHTS assay (AID 1346985); note: nearly all actives have a fitted effect of over 40% in size; note: potency is the fitted concentration of half-maximal effect
In short: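 DPX-2 cells (HepG2 co-transfected with a PXR response element and a CYP3A4-promoter luciferase construct) were seeded at 2,000 per well, rested 5 hr at 37C, then exposed to DMSO-dissolved compounds for 24 hr. Activation was read as luciferase luminescence.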

[7] = target: Nuclear receptor subfamily 1 group I member 2 (Homo sapiens) (UniProt O75469); assay: CYP3A4 induction through human pregnane X receptor (PXR) by small molecules, qHTS assay (AID 1346984); note: nearly all actives have a fitted effect of over 40% in size; note: potency is the fitted concentration of half-maximal effect
In short: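 DPX-2 reporter cells; 24h cpd, 37C; Luciferin-IPA 3uM final x3h; One-Glo 30 min RT; lumi read.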

[8] = target: Peroxisome proliferator-activated receptor gamma (Homo sapiens) (UniProt P37231); assay: qHTS assay to identify small molecule agonists of the peroxisome proliferator-activated receptor gamma (PPARg) signaling pathway (AID 743094; active = well fitted activation curve with a large enough effect in the signal ratio in the repeat runs, not every such curve was filed as active; the % refers to the signal ratio)
Chain of Peroxisome proliferator-activated receptor gamma (Homo sapiens) (P37231 whole entry, looked up): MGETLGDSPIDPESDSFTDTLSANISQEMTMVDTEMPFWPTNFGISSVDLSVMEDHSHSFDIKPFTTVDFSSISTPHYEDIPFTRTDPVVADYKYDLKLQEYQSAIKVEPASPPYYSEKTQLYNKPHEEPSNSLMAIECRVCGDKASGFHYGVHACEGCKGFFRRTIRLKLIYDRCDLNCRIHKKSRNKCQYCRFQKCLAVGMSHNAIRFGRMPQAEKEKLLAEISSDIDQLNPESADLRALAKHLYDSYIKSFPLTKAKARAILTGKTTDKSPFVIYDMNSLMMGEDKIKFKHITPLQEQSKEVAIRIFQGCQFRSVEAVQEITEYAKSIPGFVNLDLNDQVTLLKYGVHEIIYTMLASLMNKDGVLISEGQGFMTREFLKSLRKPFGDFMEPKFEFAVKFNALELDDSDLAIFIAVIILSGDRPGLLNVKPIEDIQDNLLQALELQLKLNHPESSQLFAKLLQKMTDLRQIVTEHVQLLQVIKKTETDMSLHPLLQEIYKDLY
In short: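 Stably transfected HEK293H cells (GeneBLAzer PPARg UAS-bla) were incubated with test substances for 17 h at 37C after a 5 h pre-incubation; beta-lactamase activity was then detected by FRET substrate fluorescence.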
% is set by controls: 0 for no effect and ±100 for the full control effect.

S=C1SCN(Cc2ccccc2)CN1Cc1ccccc1
active: Potency [6] 14.1 µM
inactive: Potency [1] | Potency [2] | Potency [3] | Potency [4] | max activation [5] 2.55%

C=CCOc1ccc(CC(=O)O)cc1Cl
inactive: Potency [1] | Potency [4] | Potency [7] | Potency [6]

C#C[C@]1(O)CC[C@H]2[C@@H]3CCC4=C(CCC(=O)C4)[C@H]3CC[C@@]21C
inactive: Potency [1] | Potency [2] | Potency [8] | Potency [4] | max activation [5] 5.01% | Potency [6]

NC(=O)OC[C@@H]1[C@H](NC(=O)/C(=N\OCC(=O)O)c2csc(N)n2)C(=O)N1S(=O)(=O)O
inactive: Potency [3] | Potency [4] | max activation [5] -2.39% | Potency [7]

CC[C@@H]1/C=C(\C)C[C@H](C)C[C@H](OC)[C@H]2O[C@@](O)(C(=O)C(=O)N3CCCC[C@H]3C(=O)O[C@H](/C(C)=C/[C@@H]3CC[C@@H](Cl)[C@H](OC)C3)[C@H](C)[C@@H](O)CC1=O)[C@H](C)C[C@@H]2OC
inactive: Potency [1] | Potency [2] | Potency [3] | Potency [8] | Potency [4] | max activation [5] -6.11% | Potency [6]

CC(C)c1nc(N(C)S(C)(=O)=O)nc(-c2ccc(F)cc2)c1/C=C/C(O)CC(O)CC(=O)O (stereo not given)
inactive: Potency [1] | Potency [2] | Potency [3] | Potency [8] | Potency [4] | max activation [5] 0.498% | Potency [6]

Cc1cc(O)c2c(c1)O[C@@]1(C)CC[C@H]3C(C)(C)CCCC34CO[C@@H]2[C@H]41 (stereo not given in full)
active: Potency [1] 29.8 µM | Potency [6] 2.82 µM
inactive: Potency [2] | Potency [3] | Potency [4] | Potency [7]

CC(=O)[C@]1(O)Cc2c(O)c3c(c(O)c2[C@@H](O[C@H]2C[C@H](N)[C@H](O)[C@H](C)O2)C1)C(=O)c1c(O)cccc1C3=O
14.1 µM (active) and inactive: Potency [6]
inactive: Potency [2] | PLD induction [4] -0.0504% [at 7.66 µM] | Potency [7]
active: Potency [1] 26.6 µM | Potency [3] 4.73 µM and 13.3 µM

CC(C)CN(C[C@@H](O)[C@H](Cc1ccccc1)NC(=O)O[C@@H]1CCOC1)S(=O)(=O)c1ccc(N)cc1
inactive: Potency [1] | Potency [2] | Potency [3] | Potency [4] | Potency [7]
active: Potency [6] 2.82 µM

CC[N+](C)(C)Cc1ccccc1Br
inactive: Potency [1] | Potency [2] | Potency [3] | Potency [8] | Potency [4] | max activation [5] -1.23%

CO[C@@H]1[C@@H](O[C@@H]2O[C@H](C)[C@@H](O[C@H]3C[C@@](C)(O)[C@@H](O)[C@H](C)O3)[C@H](N(C)C)[C@H]2O)[C@@H](CC=O)C[C@@H](C)[C@@H](O[C@@H]2CC[C@H](N(C)C)[C@@H](C)O2)/C=C/C=C/C[C@@H](C)OC(=O)C[C@H]1O
inactive: Potency [1] | Potency [3] | Potency [8] | Potency [4] | max activation [5] -4.61%

COc1cc([C@@H]2c3cc4c(cc3C(O[C@@H]3O[C@@H]5COC(c6cccs6)O[C@H]5[C@H](O)[C@H]3O)C3COC(=O)[C@@H]32)OCO4)cc(OC)c1O (stereo not given in full)
active: Potency [5] 28.2 µM | Potency [6] 10 µM
inactive: Potency [2] | Potency [3] | Potency [4]

CCc1ccc(S(=O)(=O)O)cc1
inactive: Potency [1] | Potency [3] | Potency [8] | Potency [4] | max activation [5] -0.665% | Potency [6]
active: Potency [2] 11.9 µM

CC[C@@H](C(=O)[C@@H](C)[C@@H](O)[C@H](C)[C@@H]1O[C@@H]([C@@H](CC)C(=O)O)CC[C@@H]1C)[C@H]1O[C@]2(C=C[C@@H](O)[C@]3(CC[C@@](C)([C@H]4CC[C@](O)(CC)[C@H](C)O4)O3)O2)[C@H](C)C[C@@H]1C
inactive: Potency [1] | Potency [2] | Potency [3] | Potency [4] | max activation [5] -12.1% | Potency [6]

CC(C)(CO)[C@@H](O)C(=O)NCCC(=O)NCCSSCCNC(=O)CCNC(=O)[C@H](O)C(C)(C)CO
inactive: Potency [1] | Potency [2] | Potency [3] | Potency [8] | Potency [4] | max activation [5] -1.96% | Potency [6]

CCC(=O)OCC(=O)[C@@]1(OC(=O)CC)[C@H](C)C[C@H]2[C@H]3[C@H]([C@@H](O)C[C@@]21C)[C@@]1(C)C=CC(=O)C=C1C[C@H]3Cl
inactive: Potency [1] | Potency [2] | Potency [3] | Potency [8] | Potency [4] | Potency [6]
active: Potency [5] 3.98 µM

O=[n+]1ccn([O-])c2ccccc21
inactive: Potency [3] | Potency [4] | max activation [5] -1.36% | Potency [7]

CCCCCCOc1ccc(C(=N)N(CCCC)CCCC)c2ccccc12
inactive: Potency [2] | Potency [4] | max activation [5] -20.9%
active: Potency [1] 16.8 µM | Potency [3] 18.8 µM

CN[C@H]1CCc2cc(OC)c(OC)c(OC)c2-c2ccc(OC)c(=O)cc21
active: Potency [6] 1 µM
inactive: Potency [1] | Potency [4] | Potency [7]

CCC[C@@H]1C[C@@H](C(=O)N[C@@H]([C@H]2O[C@H](SC)[C@H](O)[C@@H](O)[C@H]2O)[C@H](C)Cl)N(C)C1
inactive: Potency [1] | Potency [2] | Potency [3] | Potency [8] | Potency [4] | max activation [5] 7.71%

C=C(NC(=O)C(=C)NC(=O)c1csc(C2=N[C@@H]3c4csc(n4)[C@H]4NC(=O)c5csc(n5)[C@H]([C@](C)(O)[C@@H](C)O)NC(=O)[C@H]5CSC(=N5)C(=CC)NC(=O)C([C@@H](C)O)NC(=O)c5csc(n5)[C@]3(CC2)NC(=O)[C@H](C)NC(=O)C(=C)NC(=O)[C@H](C)NC(=O)C([C@@H](C)CC)NC2C=Cc3c([C@H](C)O)cc(nc3C2O)C(=O)O[C@@H]4C)n1)C(N)=O (stereo not given in full)
active: Potency [1] 11.4 µM
inactive: Potency [2] | Potency [3] | Potency [4] | Potency [7] | Potency [6]

CCN(CC)CCC(=O)N1c2ccccc2Sc2ccc(Cl)cc21
active: Potency [7] 14.1 µM | Potency [6] 14.1 µM
inactive: Potency [1] | Potency [2] | Potency [4]
